In PubChem BioAssay (NCATS):
Records with an inconclusive call do not appear. This is one part of the list. Active and inactive are the calls of the source. Unless noted, calls follow the shape of the dose curve; as a rule, active = well fitted curve in the direction sought with a large enough effect; inconclusive = small, poorly fitted or top-dose-only effect, or another doubt; inactive = no such curve, though single readings can be large; an effect the other way counts as inactive or inconclusive.

Assays:
[1] = target: Endonuclease 4 (Escherichia coli (strain K12)) (UniProt P0A6C1); assay: Counterscreen for APE1 Inhibitors: qHTS Assay for Inhibitors of Endonuclease IV (AID 2565)
In short: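 Incision of a double-stranded 50 nM TAMRA/BHQ-2 abasic substrate was followed kinetically (525/598 nm, reads every 60 s) after 15 min enzyme–compound preincubation with 2 nM EndoIV in pH 7.5 Tris buffer with MgCl2, DTT and Tween-20; concentration-response format.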

[2] = target: DNA repair nuclease/redox regulator APEX1 (Homo sapiens) (UniProt P27695); assay: Confirmation qHTS Assay for Inhibitors of the Human Apurinic/apyrimidinic Endonuclease 1 (APE1) (AID 2572);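 also: fluorescence gain from purified APE1 cutting a TAMRA/BHQ-2 THF abasic duplex; nearly all actives have a fitted effect of over 30% in size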
In short: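 Double-stranded THF abasic-site substrate (50 nM final), 5'-TAMRA/3'-BHQ-2; APE1 incision raises fluorescence. Enzyme preincubated with compound 15 min at room temperature before substrate; kinetic read Ex 525/Em 598 nm, signal difference between third and first reads.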

[3] = qHTS Assay for Identification of Small Molecule Inducers of Hypoxia Response (AID 2120; active = well fitted curve in the direction sought with a large enough effect in the signal ratio, with a control signal flat, not every such curve was filed as active; the % refers to the signal ratio)
In short: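 Cell-based qHTS for reporter induction: hypoxia response element controlled beta-lactamase in ME-180 cells. Compounds incubated 17 h at 37 degrees C; activity from blue/green (460/530 nm) ratio, inducers ranked by AC50.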

[4] = target: Ferritin light chain (Equus caballus) (UniProt P02791); assay: qHTS Validation Assay for Identification of Novel General Anesthetics (AID 2323); also: series mostly up to about 77 µM
In short: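 Competitive displacement of profluorescent 1-aminoanthracene (1-AMA, 50% saturated solution in PBS) from 10 uM horse-spleen apoferritin. Compounds incubated 10 min at room temperature; fluorescence read at 380 nm excitation/535 nm emission, normalized to free 1-AMA and complex, fitted with four-parameter Hill equation.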

[5] = target: ATP-dependent DNA helicase Q1 (Homo sapiens) (UniProt P46063); assay: qHTS Validation Assay for Inhibitors of RecQ-Like Dna Helicase 1 (RECQ1) (AID 2353)
In short: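 RECQ1T1 50 nM; forked duplex (20 bp + 30-nt ss tails) 200 nM, ATP 2 mM final; pH 8.0, 2 mM MgCl2, 2.5 ug/ml poly(dI-dC); 15 min compound preincubation; discontinuous kinetic read over 2 h at RT.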

[6] = target: RecQ-like DNA helicase BLM (Homo sapiens) (UniProt P54132); assay: qHTS Validation Assay for Inhibitors of Bloom's syndrome helicase (BLM) (AID 2364)
In short: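 Forked 20-bp duplex substrate (200 nM, TAMRA/BHQ-2) plus 2 mM ATP added after 15 min compound preincubation with 50 nM enzyme, pH 8.0, poly(dI-dC) 2.5 ug/ml. Strand separation followed by fluorescence (525/598 nm) over 2 h, normalized to enzyme-free and DMSO controls.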

[7] = Cytometric Cell-Based qHTS for Inhibitors of the mTORC1 Signaling Pathway in MEF (Tsc2-/-, p53-/-) Cells (AID 2660);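 also: percent of cells above a phospho-rpS6 to PI ratio cutoff in each well; series mostly up to about 38 µM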
In short: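 Tsc2-/-, p53-/- MEFs (empty vector) exposed to compound 24 h at 37 C, fixed, stained with Alexa-488 anti-phospho-rpS6 Ser235/236 and propidium iodide. Acumen laser scanning; phospho-S6/PI ratio thresholded against 7.5 nM rapamycin, reported as % positive cells.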

[8] = High Content Imaging Cell-Based qHTS for Inhibitors of the mTORC1 Signaling Pathway in MEF (Tsc2-/-, p53-/-) Cells (AID 2666);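 also: percent of cells scored positive for phospho-rpS6 Ser235/236 immunostaining by imaging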
In short: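 Tsc2-/-, p53-/- MEFs (empty-vector stable) grown in DMEM + 10% FBS were exposed to compounds for 24 hrs at 37 degree Celsius, fixed, and stained with Alexa-488 anti-phospho-rpS6 Ser235/236 plus Hoechst. Imaging gave the percentage of positive cells per well.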

[9] = High Content Imaging Cell-Based qHTS for Inhibitors of the mTORC1 Signaling Pathway in MEF Cells (AID 2667);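 also: Tsc2-/- p53-/- MEFs stably re-expressing wild-type Tsc2 exposed 24 h; series mostly up to about 38 µM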
In short: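 Tsc2-/-, p53-/- MEFs stably re-expressing WT Tsc2, grown in DMEM + 10% FBS, were treated with compounds for 24 hrs at 37 degree Celsius, fixed, and stained with Alexa-488 phospho-rpS6 Ser235/236 antibody plus Hoechst; results given as % positive cells.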

[10] = Cytometry Cell-Based qHTS for Inhibitors of the mTORC1 Signaling Pathway in MEF cells (AID 2668);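 also: Tsc2-/- p53-/- mouse embryonic fibroblasts stably re-expressing wild-type Tsc2; percent cells positive for phospho-rpS6 Ser235/236 relative to propidium iodide stain; series mostly up to about 38 µM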
In short: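 WT MEFs (Tsc2-/-, p53-/- stably re-expressing WT Tsc2) in DMEM + 10% FBS received compounds 24 hrs after plating, for 24 hrs at 37 degree Celsius. Fixed cells stained with Alexa-488 anti-phospho-rpS6 Ser235/236 and propidium iodide; laser-scanning cytometry read-out.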

[11] = Validation screen for small molecules that induce DNA re-replication in MCF 10A normal breast cells (AID 463097); also: nearly all actives have a fitted effect of over 60% in size
In short: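 Readout: Hoechst nuclear fluorescence intensity, 405 ex / 500-530 em, by scanning plate imager; re-replication scored as increase in nuclei with elevated DNA content. Cells exposed to compound 48 hr, 37 C, 5% CO2 beforehand.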

[12] = target: Ubiquitin carboxyl-terminal hydrolase 2 (Homo sapiens) (UniProt O75604); assay: qHTS Validation Assay for Inhibitors of Ubiquitin-specific Protease USP2a Using CHOP2 as the Reporter (AID 463106)
In short: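 Readout was coupled fluorescence (Ex 485/Em 531 nm), read 60 min after adding 25 nM final Ub-CHOP2 and 25 nM reporter substrate. Beforehand, 10 nM final USP2 core had 30 min at RT with compound in pH 8.0 buffer. Curves were fitted after normalization to NEM and flagged for artifacts using time-zero reads.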

[13] = target: DNA polymerase III PolC-type (Bacillus subtilis (strain 168)) (UniProt P13267); assay: qHTS Validation Assay for the Inhibitors of DNA Replication in Gram-Positive Bacteria (AID 485295);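 also: PicoGreen fluorescence of double-stranded DNA made on primed circular M13 template; series mostly up to about 57 µM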
In short: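 Reconstituted B. subtilis holoenzyme (Pol III, beta clamp, SSB, primase) was preincubated with compound at room temperature, then given single-stranded circular M13Gori plus dNTPs and NTPs. EDTA-containing PicoGreen stopped the reaction, and dsDNA product was read by fluorescence.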

[14] = target: Tumor susceptibility gene 101 protein (Homo sapiens) (UniProt Q99816); assay: qHTS Validation Assay for Iinhibitors of HIV-1 Budding by Blocking the Interaction of PTAP/TSG101 (AID 485342; calls by dose curve)
In short: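 Tsg101 binding domain (10 uM final) in pH 7.5 HEPES/NaCl/Tween 20/EDTA/TCEP buffer was mixed with pin-transferred compounds, then FITC-labeled PTAP peptide (50 nM final) was added; after 20 min at r.t., fluorescence polarization was read.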

[15] = qHTS Validation Assay to Find Inhibitors of Chronic Active B-Cell Receptor Signaling (AID 485345; active = well fitted curve in the direction sought with a large enough effect in the main read-out, with a control signal flat, not every such curve was filed as active)
In short: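 Read-out: ratio of filter-corrected green (IkappaBalpha fusion) to red (native) luciferase signal in doxycycline-induced TMD8 cells after 4 h at 37C. Titration spanned 46 uM–3 nM; Data were normalised to basal cells and 10 uM MG-132 wells.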

[16] = target: Beta-2 adrenergic receptor (Homo sapiens) (UniProt P07550); assay: qHTS validation assay of beta-arrestin-biased ligands of beta2-adrenergic receptor (AID 485366)
In short: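 qHTS, Tango cells, 1500 cells/well, DMEM + 1% FBS. Cpd 18 hr at 37 degrees C. Luciferin/ATP/CoA detection mix, 15 min RT, luminescence read. %Activity from corrected signal; CRC fit, curve class.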

[17] = Quantitative high throughput screen for delayed death inhibitors of the malarial parasite plastid, 96 hour incubation (AID 488745); also: nearly all actives have a fitted effect of over 70% in size; also: potency is read from the fitted curve at half-maximal effect
In short: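 Readout is firefly luciferase luminescence from an integrated reporter in P. falciparum; lower signal marks inhibited growth. Cultures at 2% hematocrit and 0.1% parasitemia were treated with compound across two generations (96 h, 37 C, 5% CO2).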

[18] = Quantitative high throughput screen for delayed death inhibitors of the malarial parasite plastid, 48 hour incubation (AID 488752); also: nearly all actives have a fitted effect of over 65% in size; also: potency is read from the fitted curve at half-maximal effect
In short: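 First, compound was pinned into RPMI 1640 medium containing 0.5% Albumax. Next, reporter-parasite-infected erythrocytes were added to 2% hematocrit and 0.1% parasitemia. After 48 h at 37 C under 5% CO2, luciferase detection reagent was added and luminescence read.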

[19] = qHTS Assay for Modulators of Human Peripheral Myelin Protein 22 (PMP22) Expression/Activity (AID 1967; active = well fitted curve in the direction sought with a large enough effect in the signal ratio; the % refers to the signal ratio)
In short: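 MSC80 mouse Schwann cells stably carrying Pmp22 promoter–green click beetle luciferase plus EF-alpha–red luciferase control were dosed for 24h at 37 °C. Dual-colour luminescence was filter-overlap corrected; %Activity came from green/red ratio versus untreated cells.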

[20] = target: ATP-dependent 6-phosphofructokinase (Trypanosoma brucei brucei) (UniProt O15648); assay: qHTS Validation Assay to Find Inhibitors of T. brucei phosphofructokinase (AID 485368)
In short: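 Luminescent ADP detection measures PFK turnover of fructose-6-phosphate (0.5 mM) with ATP (0.1 mM) at pH 8.0. Reaction runs 45 min at room temperature with 1.25 nM enzyme; inhibitors tested as titrations up to 57 uM.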

Measured: Potency

Sequence of Tumor susceptibility gene 101 protein (Homo sapiens) (Q99816 whole entry, looked up, the tested form may be a part): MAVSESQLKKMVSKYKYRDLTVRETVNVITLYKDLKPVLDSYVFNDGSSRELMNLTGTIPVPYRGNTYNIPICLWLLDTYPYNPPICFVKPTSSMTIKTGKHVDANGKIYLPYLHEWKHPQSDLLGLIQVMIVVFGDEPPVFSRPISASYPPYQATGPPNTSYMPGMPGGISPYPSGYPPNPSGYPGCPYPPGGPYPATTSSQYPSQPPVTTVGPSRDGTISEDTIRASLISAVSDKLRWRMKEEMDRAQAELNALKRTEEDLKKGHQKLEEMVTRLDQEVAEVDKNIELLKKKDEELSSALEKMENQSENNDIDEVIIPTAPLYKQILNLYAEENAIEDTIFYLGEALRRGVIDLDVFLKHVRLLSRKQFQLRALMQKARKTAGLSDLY
Sequence of Ferritin light chain (Equus caballus) (P02791 2-175 limits assumed): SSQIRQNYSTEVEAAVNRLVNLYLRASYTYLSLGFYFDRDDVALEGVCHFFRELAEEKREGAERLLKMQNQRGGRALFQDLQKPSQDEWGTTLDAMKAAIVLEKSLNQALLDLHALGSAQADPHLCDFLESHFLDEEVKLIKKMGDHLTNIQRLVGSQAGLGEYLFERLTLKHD
Sequence of ATP-dependent DNA helicase Q1 (Homo sapiens) (P46063 whole entry, looked up): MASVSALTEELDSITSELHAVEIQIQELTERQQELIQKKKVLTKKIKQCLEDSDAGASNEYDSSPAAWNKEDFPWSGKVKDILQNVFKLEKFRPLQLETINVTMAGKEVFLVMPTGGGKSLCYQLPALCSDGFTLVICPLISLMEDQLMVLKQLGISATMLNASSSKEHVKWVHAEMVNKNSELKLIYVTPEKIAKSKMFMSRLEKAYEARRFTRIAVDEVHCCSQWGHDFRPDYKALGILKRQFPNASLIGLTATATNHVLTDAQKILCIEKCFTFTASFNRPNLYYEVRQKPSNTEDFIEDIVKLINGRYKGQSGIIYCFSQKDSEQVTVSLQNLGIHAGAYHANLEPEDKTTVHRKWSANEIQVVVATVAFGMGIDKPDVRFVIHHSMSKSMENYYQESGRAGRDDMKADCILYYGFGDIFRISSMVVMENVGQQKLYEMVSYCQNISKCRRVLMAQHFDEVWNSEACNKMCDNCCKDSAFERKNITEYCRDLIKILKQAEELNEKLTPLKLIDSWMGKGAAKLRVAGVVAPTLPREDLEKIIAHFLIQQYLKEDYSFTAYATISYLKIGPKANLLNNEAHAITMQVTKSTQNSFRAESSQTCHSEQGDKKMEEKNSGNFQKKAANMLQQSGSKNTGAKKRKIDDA
Sequence of Ubiquitin carboxyl-terminal hydrolase 2 (Homo sapiens) (O75604 whole entry, looked up): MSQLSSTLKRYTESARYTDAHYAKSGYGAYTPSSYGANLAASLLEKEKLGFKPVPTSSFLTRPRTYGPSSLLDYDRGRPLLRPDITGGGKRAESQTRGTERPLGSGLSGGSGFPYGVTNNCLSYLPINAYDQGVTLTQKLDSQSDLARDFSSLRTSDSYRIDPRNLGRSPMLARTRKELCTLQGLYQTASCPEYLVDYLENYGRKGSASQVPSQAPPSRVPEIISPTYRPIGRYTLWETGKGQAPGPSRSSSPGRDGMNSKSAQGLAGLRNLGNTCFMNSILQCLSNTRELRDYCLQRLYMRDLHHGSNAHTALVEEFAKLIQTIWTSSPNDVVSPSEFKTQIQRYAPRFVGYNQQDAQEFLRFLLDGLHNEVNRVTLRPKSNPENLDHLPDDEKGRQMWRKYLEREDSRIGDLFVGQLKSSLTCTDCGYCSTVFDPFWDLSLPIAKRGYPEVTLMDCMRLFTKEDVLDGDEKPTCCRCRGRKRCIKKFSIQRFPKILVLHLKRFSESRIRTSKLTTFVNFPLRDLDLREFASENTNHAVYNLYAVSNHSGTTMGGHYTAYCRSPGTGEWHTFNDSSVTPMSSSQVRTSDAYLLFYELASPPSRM
Sequence of Beta-2 adrenergic receptor (Homo sapiens) (P07550 whole entry, looked up): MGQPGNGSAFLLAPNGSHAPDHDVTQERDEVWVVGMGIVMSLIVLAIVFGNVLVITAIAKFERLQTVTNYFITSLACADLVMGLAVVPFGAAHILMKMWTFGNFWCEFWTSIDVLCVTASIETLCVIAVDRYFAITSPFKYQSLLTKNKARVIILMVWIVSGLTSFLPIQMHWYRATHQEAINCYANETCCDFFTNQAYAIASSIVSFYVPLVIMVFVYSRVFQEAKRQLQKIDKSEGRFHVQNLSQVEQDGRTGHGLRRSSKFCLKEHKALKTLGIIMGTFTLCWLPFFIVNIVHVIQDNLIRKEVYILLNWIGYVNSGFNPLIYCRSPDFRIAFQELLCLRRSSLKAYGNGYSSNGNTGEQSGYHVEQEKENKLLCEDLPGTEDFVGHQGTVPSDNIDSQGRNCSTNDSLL
Sequence of ATP-dependent 6-phosphofructokinase (Trypanosoma brucei brucei) (O15648 whole entry, looked up): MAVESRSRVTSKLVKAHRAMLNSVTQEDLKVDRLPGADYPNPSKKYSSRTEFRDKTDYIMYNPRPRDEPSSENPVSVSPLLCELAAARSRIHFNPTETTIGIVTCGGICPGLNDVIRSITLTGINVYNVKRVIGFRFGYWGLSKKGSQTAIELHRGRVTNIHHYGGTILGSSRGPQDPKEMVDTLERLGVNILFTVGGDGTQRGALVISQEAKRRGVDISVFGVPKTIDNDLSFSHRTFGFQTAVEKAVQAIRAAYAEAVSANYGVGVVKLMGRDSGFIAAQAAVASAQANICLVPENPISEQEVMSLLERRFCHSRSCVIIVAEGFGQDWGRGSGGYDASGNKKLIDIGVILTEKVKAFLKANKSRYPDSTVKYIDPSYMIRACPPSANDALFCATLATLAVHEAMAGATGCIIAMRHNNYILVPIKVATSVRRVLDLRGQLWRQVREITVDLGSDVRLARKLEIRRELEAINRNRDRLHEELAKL
Sequence of RecQ-like DNA helicase BLM (Homo sapiens) (P54132 whole entry, looked up): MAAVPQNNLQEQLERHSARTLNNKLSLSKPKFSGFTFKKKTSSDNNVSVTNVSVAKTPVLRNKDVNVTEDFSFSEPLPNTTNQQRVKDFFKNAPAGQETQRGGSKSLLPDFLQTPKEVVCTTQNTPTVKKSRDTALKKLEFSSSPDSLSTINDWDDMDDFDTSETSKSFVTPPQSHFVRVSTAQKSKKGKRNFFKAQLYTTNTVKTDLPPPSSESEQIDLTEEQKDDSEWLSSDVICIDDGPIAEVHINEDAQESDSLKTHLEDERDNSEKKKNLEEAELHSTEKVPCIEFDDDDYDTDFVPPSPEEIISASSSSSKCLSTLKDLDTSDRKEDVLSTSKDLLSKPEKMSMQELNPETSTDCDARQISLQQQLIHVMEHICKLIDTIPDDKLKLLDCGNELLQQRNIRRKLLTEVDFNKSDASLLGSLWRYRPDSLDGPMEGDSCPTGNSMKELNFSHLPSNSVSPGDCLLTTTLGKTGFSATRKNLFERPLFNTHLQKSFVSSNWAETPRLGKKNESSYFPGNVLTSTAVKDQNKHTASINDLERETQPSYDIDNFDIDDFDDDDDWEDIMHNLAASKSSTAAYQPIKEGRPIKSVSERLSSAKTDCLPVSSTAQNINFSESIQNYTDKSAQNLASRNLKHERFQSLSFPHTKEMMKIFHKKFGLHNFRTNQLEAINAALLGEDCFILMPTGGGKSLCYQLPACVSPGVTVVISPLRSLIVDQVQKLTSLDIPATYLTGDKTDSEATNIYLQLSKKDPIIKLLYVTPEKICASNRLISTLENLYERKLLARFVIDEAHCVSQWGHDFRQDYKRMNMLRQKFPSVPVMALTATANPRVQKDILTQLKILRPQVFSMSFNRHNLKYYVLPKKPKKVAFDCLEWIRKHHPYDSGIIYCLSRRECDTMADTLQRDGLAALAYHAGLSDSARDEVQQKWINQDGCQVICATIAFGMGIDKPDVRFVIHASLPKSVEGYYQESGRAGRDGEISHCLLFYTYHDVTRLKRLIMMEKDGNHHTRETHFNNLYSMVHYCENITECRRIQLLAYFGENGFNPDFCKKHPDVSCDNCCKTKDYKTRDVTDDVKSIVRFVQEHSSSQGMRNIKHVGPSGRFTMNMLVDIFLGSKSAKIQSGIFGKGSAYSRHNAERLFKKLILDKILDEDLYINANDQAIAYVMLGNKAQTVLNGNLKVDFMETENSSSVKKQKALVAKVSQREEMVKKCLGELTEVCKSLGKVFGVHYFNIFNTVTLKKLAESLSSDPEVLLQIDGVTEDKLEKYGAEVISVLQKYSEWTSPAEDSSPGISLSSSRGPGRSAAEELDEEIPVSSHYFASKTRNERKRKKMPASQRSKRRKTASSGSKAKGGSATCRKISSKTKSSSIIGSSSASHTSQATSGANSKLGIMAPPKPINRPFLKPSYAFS
Sequence of DNA repair nuclease/redox regulator APEX1 (Homo sapiens) (P27695 whole entry, looked up): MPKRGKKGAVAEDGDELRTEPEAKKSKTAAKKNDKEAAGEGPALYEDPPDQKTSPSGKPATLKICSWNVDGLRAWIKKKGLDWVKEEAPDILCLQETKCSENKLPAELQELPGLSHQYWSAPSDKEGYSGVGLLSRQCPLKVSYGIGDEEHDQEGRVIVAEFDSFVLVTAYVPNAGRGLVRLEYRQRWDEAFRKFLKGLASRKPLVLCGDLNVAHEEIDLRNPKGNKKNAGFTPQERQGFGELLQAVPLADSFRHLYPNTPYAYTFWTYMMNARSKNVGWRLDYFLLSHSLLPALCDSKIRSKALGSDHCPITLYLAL

CO/N=C(\C(=O)N[C@@H]1C(=O)N2C(C(=O)O)=C(COC(C)=O)CS[C@H]12)c1csc(N)n1 (stereo in doubt)
inactive: [1] | [2]

CCCCCCCCCCCCCCCCCC(=O)O
inactive: [3]

CCCOC(=O)c1ccc(O)cc1
inactive: [3]

NCCNC(=O)c1ncsc1-c1cccc(F)c1
not listed: [1] | [2] | [3] | [19] | [20]
inactive: all other assays above

C=C[C@@H]1CN2CC[C@@H]1C[C@H]2[C@H](O)c1ccnc2ccc(OC)cc12
active: [17] 32.9 nM | [18] 92.8 nM
inactive: [4] | [5] | [6] | [7] | [8] | [9] | [10] | [11] | [14] | [15]

Nc1ccc(O)c([N+](=O)[O-])c1
inactive: [3]

CCCCCCCCCCCCCCCC(=O)OC(CC(=O)O)C[N+](C)(C)C (centres undefined)
not listed: [1] | [2] | [3] | [4] | [6] | [11] | [15]
inactive: all other assays above

Clc1ccc(N2CCN(Cc3c[nH]c4ncccc34)CC2)cc1
not listed: [1] | [2] | [3] | [12] | [15] | [19]
inactive: all other assays above

CN(C)CCC(c1ccc(Cl)cc1)c1ccccn1 (centres undefined)
not listed: [1] | [2] | [3] | [13] | [19] | [20]
inactive: all other assays above

CCCCC/C=C\CC(O)/C=C/c1cccc(CC(O)CCCCO)n1 (centres undefined)
inactive: [4] | [5] | [6] | [7] | [8] | [9] | [11] | [13] | [14] | [20] | [18]

CC(COc1ccc(/C=C/c2ccccc2)cc1)[N+](C)(C)C (centres undefined)
inactive: [4] | [5] | [6] | [7] | [8] | [12] | [13] | [14] | [15] | [20]
active: [17] 2080 nM | [18] 3290 nM

O=C(O)/C=C\C(=O)O
inactive: [3]

O=C1CN(/N=C/c2ccc([N+](=O)[O-])o2)C(=O)N1
inactive: [3]

S=c1[nH]c2ccccc2s1
inactive: [3]
